Test [1] is described as follows: ACEA_ER_80hr: ACEA Biosciences xCELLigence Real-Time Cell Analysis on Estrogen Receptor Agonism for Proliferation (AID 2282667; active means hit-call score of the fitted dose curve at least 0.9, where 1 is the maximum). As to conditions: T47D proliferation, impedance (xCELLigence), 80 h. Put shortly: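 Estrogen-driven proliferation is captured as electrode impedance in T47D cells 80 h after compound addition. Test articles ran at 8 concentrations, 1:4 dilutions from 100 uM final, in two replicate plates.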

Test [2] is described as follows: APR_HepG2_CellCycleArrest_24hr: Apredica 24-hour HepG2 Assay for Cell Cycle Arrest (AID 2282905).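 Further: cell cycle arrest scored as ratio of 2N to 4N nuclear DNA content.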 As to conditions: imaging, actives raise or lower the signal. Put shortly:
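After 24 h exposure at 0.39–200 uM in 0.5% DMSO, fixed cells received Hoechst 33342 staining. Imaging quantified per-nucleus DNA content; gain or loss fitted against DMSO controls.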

The nature of test [3]: APR_HepG2_CellLoss_24hr: Apredica 24-hour HepG2 Assay for Cell Loss (AID 2282908).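 On AC50: fit in both directions so a hit may be cell loss or gain.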 As to conditions: high-content imaging. Put shortly:
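Nuclei stained with Hoechst 33342 after formaldehyde fixation (3.7%) were imaged at 20x to count cells. Exposure lasted 24 hr, at ten concentrations from 0.39 to 200 uM in duplicate, with 0.5% v/v DMSO. Fit bidirectional, relative to DMSO.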

Test [4] in a line: APR_HepG2_MicrotubuleCSK_24hr: Apredica 24-hour HepG2 Assay for Microtubule CSK Stabilty (AID 2282909). Conditions: HepG2 microtubule cytoskeleton imaging, actives raise or lower the signal. Put shortly: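 Fixed HepG2 cells were stained for alpha-tubulin and imaged after 24 hr exposure to ten concentrations spanning 0.39–200 uM in 0.5% DMSO. Signal change was fitted in both directions relative to DMSO; taxol was the positive control.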

A short description of test [5]: APR_HepG2_MitoticArrest_24hr: Apredica 24-hour HepG2 Assay for Mitotic Arrest (AID 2282910). Conditions: high-content imaging, actives raise or lower the signal. Put shortly:
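HepG2, 24 hr dosing, 0.39–200 uM, 0.5% DMSO final. Formaldehyde-fixed, Triton-permeabilised, anti-phospho-histone H3 plus Hoechst. ArrayScan imaging at 20x; bidirectional fit vs DMSO baseline.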

The nature of test [6]: APR_HepG2_MitoMembPot_24hr: Apredica 24-hour HepG2 Assay for Mitochondrial Membrane Potential (AID 2282911). Conditions: imaging, actives raise or lower the signal. Put shortly: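 Mitochondrial dye uptake (MitoTracker Red CMXRos, 250 nM, 30 min pre-fixation) in HepG2 after 24 hr compound exposure, 0.39–200 uM; ArrayScan images at 20x, activity fitted in both directions relative to DMSO.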

The nature of test [7]: APR_HepG2_MitoMass_24hr: Apredica 24-hour HepG2 Assay for Mitochondrial Mass (AID 2282912). As to conditions: high-content imaging, actives raise or lower the signal. Put shortly: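 Endpoint is MitoTracker Red CMXRos (250 nM, 30 min, pre-fixation) intensity from 20x high-content imaging, nuclei located by Hoechst. Human HepG2 cells received ten concentrations from 0.39 to 200 uM in 0.5% DMSO for 24 hr, duplicate wells. Bidirectional fit relative to DMSO.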

Test [8] is described as follows: APR_HepG2_p53Act_24hr: Apredica 24-hour HepG2 Assay for p53 Activation (AID 2282913).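 Further: p53 protein immunofluorescence averaged per cell in HepG2 with Hoechst nuclei.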 Conditions: high-content imaging, actives raise or lower the signal. Put shortly: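 Following 24 hr dosing of HepG2 at 0.39–200 uM, the cells undergo formaldehyde fixation, Triton permeabilization and multiplexed antibody labeling that includes p53 (Cy5). Signal from the imaging is referenced to DMSO solvent controls.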

A short description of test [9]: APR_HepG2_CellLoss_72hr: Apredica 72-hour HepG2 Assay for Cell Loss (AID 2282915). Conditions: high-content imaging. Put shortly:
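HepG2 cells exposed 72 h to compound at 0.39–200 uM (10 concentrations, duplicate) in 0.5% DMSO. Fixed with 3.7% formaldehyde and Hoechst 33342-stained. Imaged at 20x; nuclear count gives cell number, fitted bidirectionally versus DMSO.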

Test [10] is described as follows: APR_HepG2_P-H2AX_72hr: Apredica 72-hour HepG2 Assay for H2AX Phosphorylation (AID 2282916).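 Further: phospho-histone H2A.x immunostain intensity per cell marking DNA damage.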 Conditions: imaging, actives raise or lower the signal. Put shortly: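 Phospho-histone H2A.x immunofluorescence, multiplexed with Hoechst and c-Jun, quantified by high-content imaging. Compounds applied to HepG2 for 72 h across ten concentrations (0.39–200 uM, 0.5% DMSO), in duplicate; DMSO baseline.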

Test [11] is described as follows: APR_HepG2_MitoMembPot_72hr: Apredica 72-hour HepG2 Assay for Mitochondrial Membrane Potential (AID 2282917). Conditions: imaging, actives raise or lower the signal. Put shortly: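 HepG2 cells dosed 72 hr with compound at 0.39–200 uM in duplicate, 0.5% v/v DMSO final. Mitochondria stained with 250 nM MitoTracker Red CMXRos for 30 min before formaldehyde fixation, imaged by high-content fluorescence; bidirectional fit versus DMSO.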

Test [12] can be described thus: APR_HepG2_MitoticArrest_72hr: Apredica 72-hour HepG2 Assay for Mitotic Arrest (AID 2282918). As to conditions: high-content imaging, actives raise or lower the signal. Put shortly:
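Using high-content imaging of fixed HepG2 cells, phospho-histone H3 signal was measured following a 72 hr incubation with ten-point compound dilutions up to 200 uM. DMSO served as the negative control and baseline for bidirectional curve fitting.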

Test [13] in a line: APR_HepG2_MicrotubuleCSK_72hr: Apredica 72-hour HepG2 Assay for Microtubule CSK Stabilty (AID 2282919). As to conditions: HepG2 microtubule cytoskeleton, high-content imaging, actives raise or lower the signal. Put shortly:
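HepG2, 72 hr cmpd exposure, 0.39–200 uM (10 pts, duplicate), 0.5% DMSO. 3.7% formaldehyde fix, 0.5% Triton perm, anti-alpha-tubulin/Cy5 plus Hoechst. HCS fluorescence intensity; bidirectional fit vs DMSO baseline; taxol as positive control.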

The nature of test [14]: APR_HepG2_P-H2AX_24hr: Apredica 24-hour HepG2 Assay for H2AX Phosphorylation (AID 2282920). Conditions: high-content imaging, actives raise or lower the signal. Put shortly:
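Human HepG2 liver cells, treated 24 hr with test chemicals (0.39–200 uM, final DMSO 0.5% v/v), are fixed and co-stained for phospho-H2A.x and c-Jun with Hoechst. Imaged intensity is fitted in both directions against DMSO controls.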

The nature of test [15]: APR_HepG2_StressKinase_72hr: Apredica 72-hour HepG2 Assay for Stress Kinase (AID 2282921). Conditions: HepG2 stress kinase (phospho-c-Jun) imaging, actives raise or lower the signal. Put shortly:
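Stress kinase signal is phospho-c-Jun immunofluorescence (1:500 primary, Cy3 secondary) in fixed, permeabilized human HepG2 cells imaged at 20x. Exposure lasted 72 hr over ten concentrations from 0.39 to 200 uM, 0.5% DMSO, in duplicate. Bidirectional fit versus DMSO.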

Test [16] is described as follows: APR_HepG2_StressKinase_24hr: Apredica 24-hour HepG2 Assay for Stress Kinase (AID 2282922). Conditions: HepG2 stress kinase (phospho-c-Jun) imaging, actives raise or lower the signal. Put shortly:
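Read-out: phospho-c-Jun immunofluorescence (Cy3 secondary) quantified by high-content imaging at 20x, nuclei defined by Hoechst 33342. Human HepG2 liver cells dosed 24 hr, 0.39–200 uM, DMSO 0.5% v/v; gain or loss of signal fitted relative to DMSO.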

Test [17] in a line: APR_HepG2_MitoMass_72hr: Apredica 72-hour HepG2 Assay for Mitochondrial Mass (AID 2282924).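 Further: MitoTracker Red CMXRos stain intensity per cell imaged as mitochondrial mass.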 As to conditions: high-content imaging, actives raise or lower the signal. Put shortly:
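Read-out: MitoTracker Red fluorescence intensity from automated imaging (20x, six fields per well) in human HepG2 liver cells. Dosing ran 72 hr, 0.39–200 uM, 0.5% DMSO; bidirectional curve fitting versus DMSO baseline.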

A short description of test [18]: APR_HepG2_NuclearSize_72hr: Apredica 72-hour HepG2 Assay for Nuclear Size (AID 2282925). As to conditions: high-content imaging, actives raise or lower the signal. Put shortly: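 Read-out: nuclear diameter from Hoechst 33342 images (ArrayScan, 20x, six fields/well), via cell-cycle image analysis. HepG2 were dosed 0.39–200 uM for 72 hr in 0.5% DMSO. Bidirectional fit relative to DMSO.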

A short description of test [19]: APR_HepG2_NuclearSize_24hr: Apredica 24-hour HepG2 Assay for Nuclear Size (AID 2282907). Conditions: high-content imaging, actives raise or lower the signal. Put shortly: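 Nuclear size from Hoechst 33342-stained, formaldehyde-fixed HepG2 nuclei imaged by high-content microscopy, after 24 h dosing at ten concentrations from 0.39 to 200 uM in 0.5% DMSO; gain or loss relative to DMSO baseline.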

A short description of test [20]: APR_HepG2_CellCycleArrest_72hr: Apredica 72-hour HepG2 Assay for Cell Cycle Arrest (AID 2282914). As to conditions: high-content imaging, actives raise or lower the signal. Put shortly: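 Using multiplexed high-content imaging, HepG2 nuclei stained with Hoechst 33342 (2 ug/mL) were analysed for DNA content after fixation and permeabilization. Treatment lasted 72 hr across 0.39–200 uM in duplicate with final DMSO 0.5% v/v; DMSO served as negative control.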

Results filed as inconclusive are left out. Active and inactive are the calls of the source. How the source made its calls, unless noted: active means hit-call score of the fitted dose curve at least 0.9, where 1 is the maximum; inactive means score below 0.9.

Consider `NC(=O)NN=Cc1ccc([N+](=O)[O-])o1`, for which the AC50 – broadly, the concentration at which the activity in the assay is half-maximal – was 10.5 µM (active) in test [1]; 81.4 µM (active) in test [2]; 57.6 µM (active) in test [3]; 67.8 µM (active) in test [9]; 77.3 µM (active) in test [10]; 68.7 µM (active) in [12]. Also, the concentration at half-maximal activity (AC50) in test [13] is 85.4 µM (active); in test [14] it was 72 µM (active). Also, the call in [4], in test [5], in [6], in [7], in test [8] and in test [11] was inactive. The compound was classed as inactive in test [15], in [16], in [17] and in [18].

Regarding `OC(CCl)CCl`, the result in test [1], in [2], in test [19], in test [3], in [4] and in test [5] was inactive. In addition, the compound was called inactive in [6], in test [8], in [9], in test [10], in test [11] and in test [12]. The compound was classed as inactive in test [13], in [14], in test [15], in test [16], in test [17] and in test [18].

With `CCN(CC)C(=S)SSC(=S)N(CC)CC`, the call in test [1], in test [2], in [19], in test [6] and in [18] was inactive. For the same compound, the AC50 in [3] was 50.6 µM (active); in [4] it was 78.9 µM (active); in test [5], 25.2 µM (active); in [8] it was 4.83 µM (active); in [9] it was 22.9 µM (active); in [10] it was 27.1 µM (active). The AC50 in test [11] is 37.4 µM (active); in test [12], 23.5 µM (active); in test [13] it was 60.7 µM (active); in test [14], 7.04 µM (active); in [15], 31 µM (active); in test [16] it was 87.4 µM (active). For the same compound, in test [17], the concentration at half-maximal activity (AC50) is 14.4 µM (active).

Take `CC(C)C(=O)Nc1ccc([N+](=O)[O-])c(C(F)(F)F)c1`: the AC50 is 80.5 µM (active) in [1]; 71 µM (active) in test [2]; 44.4 µM (active) in [3]; 62.8 µM (active) in test [5]; 92.2 µM (active) in test [7]; 34.9 µM (active) in test [20]. Besides, the AC50 in test [9] was 58.8 µM (active); in test [10] it was 70.8 µM (active); in [12], 61 µM (active); in [13], 67.8 µM (active); in [14] it was 91 µM (active); in [17], 74.9 µM (active). Also, the AC50 in [18] is 111 µM (active). Also, the outcome in test [4], in test [6], in test [11], in test [15] and in test [16] was inactive.

With `CCCCCOC(C)=O`, the compound was classed as inactive in test [1], in test [2], in test [19], in test [3], in test [4] and in test [5]. In addition, the compound was classed as inactive in [6], in test [9], in test [10], in [11], in test [12] and in test [13]. Further, the compound was called inactive in [14], in [15], in test [16], in [17] and in [18].

Turning to `CCCCCCOC(=O)CC(CC(=O)OCCCCCC)(OC(=O)CCC)C(=O)OCCCCCC`, in test [1], the AC50 is 50 µM (active). In addition, the compound was classed as inactive in [2], in [3], in test [4], in test [5], in test [6] and in test [7]. The compound was classed as inactive in test [9], in test [10], in test [11], in test [12], in test [13] and in test [14]. Also, the result in test [15], in [16], in test [17] and in [18] was inactive.

As to `COc1cc(C(C)C)c2c(c1)S(=O)(=O)N(COc1cc(=O)n3cccc(OCCN4CCCCC4)c3n1)C2=O`, the result in test [1], in test [19], in [10], in [11], in test [12] and in test [13] was inactive. Besides, the compound was called inactive in test [15], in test [16], in [17] and in test [18]. Also, the AC50 in test [2] was 17.7 µM (active); in test [3] it was 24.2 µM (active); in [4], 15.8 µM (active); in test [5], 24 µM (active); in test [6], 26.4 µM (active); in test [9] it was 23.1 µM (active). Besides, the AC50 in test [14] is 10.7 µM (active).

(Values after PubChem BioAssay (EPA / NIEHS).)
